Data taken from PubChem BioAssay (EPA / NIEHS).
The source holds several records for some structures; these can differ, active in one and inactive in another. Active and inactive are the calls of the source. The calls were made as follows: active = hit-call score of the fitted dose curve at least 0.9, where 1 is the maximum; inactive = score below 0.9.

Legend:
[1] = read-out: Thrombomodulin, THBD (gene 7056); assay: BSK_CASM3C_Thrombomodulin: BioMAP Diversity Plus: CASM3C Assay for Thrombomodulin Biomarker Activity (AID 2283051); conditions: primary human coronary artery smooth muscle cells; actives raise or lower the signal;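 also: thrombomodulin protein level measured by ELISA 24 h after dosing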
[2] = read-out: Tissue Factor, F3 (gene 2152); assay: BSK_CASM3C_TissueFactor: BioMAP Diversity Plus: CASM3C Assay for Tissue Factor Biomarker Activity (AID 2283052); conditions: primary human coronary artery smooth muscle cells; actives raise or lower the signal;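 also: cell surface tissue factor protein level read by ELISA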
[3] = read-out: Interferon-gamma inducible Protein 10 (IP10), CXCL10 (gene 3627); assay: BSK_hDFCGF_IP10: BioMAP Diversity Plus: hDFCGF Assay for Interferon-gamma inducible Protein 10 (IP10) Biomarker Activity (AID 2283053); conditions: primary human foreskin fibroblasts; actives raise or lower the signal
Method in brief: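 Cells: human dermal foreskin fibroblasts. Exposure: 24 h post-dosing. Detection: IP-10 ELISA, with values expressed against DMSO controls and fitted in both directions.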

[4] = read-out: Urokinase-type plasminogen activator receptor (uPAR), PLAUR (gene 5329); assay: BSK_CASM3C_uPAR: BioMAP Diversity Plus: CASM3C Assay for Urokinase-type plasminogen activator receptor (uPAR) Biomarker Activity (AID 2283054); conditions: primary human coronary artery smooth muscle cells; actives raise or lower the signal;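 also: cell-surface uPAR protein level quantified by ELISA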
[5] = read-out: Vascular cell adhesion molecule 1 (VCAM1), VCAM1 (gene 7412); assay: BSK_CASM3C_VCAM1: BioMAP Diversity Plus: CASM3C Assay for Vascular cell adhesion molecule 1 (VCAM1) Biomarker Activity (AID 2283055); conditions: primary human coronary artery smooth muscle cells; actives raise or lower the signal;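 also: VCAM-1 protein level quantified by ELISA on the cells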
[6] = read-out: Epidermal growth factor receptor (EGFR), EGFR (gene 1956); assay: BSK_hDFCGF_EGFR: BioMAP Diversity Plus: hDFCGF Assay for Epidermal growth factor receptor (EGFR) Biomarker Activity (AID 2283057); conditions: primary human foreskin fibroblasts; actives raise or lower the signal
Method in brief: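 Dosing human primary skin fibroblasts, then measuring surface EGFR by ELISA at 24 h, gives the endpoint; gains and losses relative to DMSO were fitted in both directions.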

[7] = read-out: Interleukin-8 (IL8), CXCL8 (gene 3576); assay: BSK_hDFCGF_IL8: BioMAP Diversity Plus: hDFCGF Assay for Interleukin-8 (IL8) Biomarker Activity (AID 2283058); conditions: primary human foreskin fibroblasts; actives raise or lower the signal
Method in brief: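 Fibroblast monolayers (human foreskin, hDFCGF) received test chemical for 24 h before ELISA detection of IL-8; either increases or decreases relative to DMSO count as activity.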

[8] = BSK_hDFCGF_Proliferation: Cell Proliferation Assessment in the BioMAP Diversity Plus: hDFCGF Assay (AID 2283059); conditions: primary human foreskin fibroblasts;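 also: curves fitted for both rise and fall of signal versus DMSO baseline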
Method in brief: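 Primary human foreskin fibroblasts, sub-confluent; […]; 10% TCA fix, 0.1% SRB stain, A560 total protein. Gain/loss fitted bidirectionally vs DMSO control.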

[9] = read-out: Macrophage colony-stimulating factor (MCSF), CSF1 (gene 1435); assay: BSK_hDFCGF_MCSF: BioMAP Diversity Plus: hDFCGF Assay for Macrophage colony-stimulating factor (MCSF) Biomarker Activity (AID 2283060); conditions: primary human foreskin fibroblasts; actives raise or lower the signal
Method in brief: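 fibroblasts (human foreskin, primary), 24 h post-dose; M-CSF by ELISA; bidirectional fit, DMSO = baseline.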

[10] = BSK_hDFCGF_SRB: Viability Assessment in the BioMAP Diversity Plus: hDFCGF Assay (AID 2283061); conditions: primary human foreskin fibroblasts;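 also: cells exposed to compound for 24 h before the read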
Method in brief: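 SRB-based viability read on primary human skin fibroblasts at 24 h: TCA fixation, 0.1% dye, 560 nm. Gain or loss of signal is fitted against the DMSO negative control.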

[11] = read-out: TIMP metallopeptidase inhibitor 1 (TIMP1), TIMP1 (gene 7076); assay: BSK_hDFCGF_TIMP1: BioMAP Diversity Plus: hDFCGF Assay for TIMP metallopeptidase inhibitor 1 (TIMP1) Biomarker Activity (AID 2283062); conditions: primary human foreskin fibroblasts; actives raise or lower the signal
Method in brief: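 Bidirectional curve fitting against DMSO baseline yielded this endpoint, based on ELISA detection of TIMP-1 in primary human foreskin fibroblasts exposed to compound for 24 h.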

[12] = read-out: Monokine induced gamma interferon (MIG), CXCL9 (gene 4283); assay: BSK_hDFCGF_MIG: BioMAP Diversity Plus: hDFCGF Assay for Monokine induced gamma interferon (MIG) Biomarker Activity (AID 2283063); conditions: primary human foreskin fibroblasts; actives raise or lower the signal
Method in brief: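 Endpoint derived by bidirectional fitting relative to DMSO; MIG quantified via ELISA in primary human foreskin fibroblasts harvested 24 h after dosing.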

[13] = read-out: Matrix Metallopeptidase 1 (MMP1), MMP1 (gene 4312); assay: BSK_hDFCGF_MMP1: BioMAP Diversity Plus: hDFCGF Assay for Matrix Metallopeptidase 1 (MMP1) Biomarker Activity (AID 2283064); conditions: primary human foreskin fibroblasts; actives raise or lower the signal
Method in brief: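 ELISA read-out of MMP1 from human foreskin fibroblasts (primary skin cells), 24 h post-dose. Gain or loss of signal was fitted bidirectionally versus DMSO negative control; cytotoxicity was checked by SRB in parallel cultures.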

[14] = read-out: Vascular cell adhesion molecule 1 (VCAM1), VCAM1 (gene 7412); assay: BSK_hDFCGF_VCAM1: BioMAP Diversity Plus: hDFCGF Assay for Vascular cell adhesion molecule 1 (VCAM1) Biomarker Activity (AID 2283065); conditions: primary human foreskin fibroblasts; actives raise or lower the signal;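 as to AC50: VCAM-1 protein level quantified by ELISA after 24 h chemical exposure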
Method in brief: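 Measured after 24 h chemical treatment of primary human skin fibroblasts, VCAM-1 was detected by ELISA and concentration-response analysed in both directions versus DMSO vehicle.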

[15] = read-out: Plasminogen activator inhibitor-1 (PAI1), SERPINE1 (gene 5054); assay: BSK_hDFCGF_PAI1: BioMAP Diversity Plus: hDFCGF Assay for Plasminogen activator inhibitor-1 (PAI1) Biomarker Activity (AID 2283066); conditions: primary human foreskin fibroblasts; actives raise or lower the signal
Method in brief: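 Fibroblasts from human foreskin were treated with test chemical. After 24 h, PAI-1 was measured by ELISA. Activity was fitted in both directions relative to DMSO.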

[16] = read-out: Intercellular Adhesion Molecule 1 (ICAM1), ICAM1 (gene 3383); assay: BSK_KF3CT_ICAM1: BioMAP Diversity Plus: KF3CT Assay for Intercellular Adhesion Molecule 1 (ICAM1) Biomarker Activity (AID 2283067); conditions: primary human keratinocytes with fibroblasts; actives raise or lower the signal
Method in brief: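 Bidirectional curve fitting against a DMSO baseline was applied to ICAM-1 ELISA signal from primary human skin co-cultures harvested 24 h after treatment, with SRB staining of parallel wells for overt cytotoxicity.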

[17] = read-out: Interferon-gamma inducible Protein 10 (IP10), CXCL10 (gene 3627); assay: BSK_KF3CT_IP10: BioMAP Diversity Plus: KF3CT Assay for Interferon-gamma inducible Protein 10 (IP10) Biomarker Activity (AID 2283068); conditions: primary human keratinocytes with fibroblasts; actives raise or lower the signal
Method in brief: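 In a primary skin co-culture of keratinocytes and fibroblasts, IP-10 is quantified by ELISA at 24 h after dosing. SRB staining of parallel wells monitors overt toxicity. Curves are fitted both directions against DMSO.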

[18] = BSK_KF3CT_SRB: Viability Assessment in the BioMAP Diversity Plus: KF3CT Assay (AID 2283069); conditions: primary human keratinocytes with fibroblasts;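 also: total protein by sulforhodamine B staining as a cytotoxicity measure; fitted for both signal gain and loss against DMSO baseline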
Method in brief: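 SRB read-out at 560 nm (0.1% stain, TCA-fixed cells) gauges overt cytotoxicity in a human skin keratinocyte–fibroblast co-culture 24 h post-dosing. Signal change was fitted bidirectionally relative to DMSO control.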

[19] = read-out: Interleukin-1 alpha (IL1a), IL1A (gene 3552); assay: BSK_KF3CT_IL1a: BioMAP Diversity Plus: KF3CT Assay for Interleukin-1 alpha (IL1a) Biomarker Activity (AID 2283070); conditions: primary human keratinocytes with fibroblasts; actives raise or lower the signal
Method in brief: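 Primary skin co-culture (keratinocytes, foreskin fibroblasts), 24 h exposure; ELISA for IL-1a; bidirectional curve fit vs DMSO.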

[20] = read-out: Collagen III, COL3A1 (gene 1281); assay: BSK_hDFCGF_CollagenIII: BioMAP Diversity Plus: hDFCGF Assay for Collagen III Biomarker Activity (AID 2283056); conditions: primary human foreskin fibroblasts; actives raise or lower the signal
Method in brief: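 Response relative to DMSO, fitted in both directions, reflects ELISA-measured collagen III in human primary skin fibroblasts 24 h after compound addition.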

Measured: AC50

NC(O)(C(F)(F)F)C(F)(F)F
inactive: [1] | [2] | [3] | [4] | [5] | [6] | [7] | [8] | [9] | [10] | [11] | [12] | [13] | [14] | [15] | [16] | [17] | [18] | [19]

Cc1cc(C)c(O)c(C(C)(C)C)c1
active: [2] 27.4 µM | [3] 35.9 µM | [4] 31.2 µM | [5] 29.5 µM | [8] 18.8 µM | [9] 34.4 µM | [10] 35.2 µM | [11] 30.1 µM | [12] 32.8 µM | [13] 34 µM | [14] 34.7 µM | [15] 30.9 µM | [16] 35.1 µM | [17] 34.2 µM | [18] 33.5 µM | [19] 31.1 µM
inactive: [1] | [6]

OCC(O)CC(F)(F)C(F)(F)C(F)(F)C(F)(F)C(F)(F)C(F)(F)C(F)(F)C(F)(F)F (stereo unspecified)
inactive: [1] | [2] | [3] | [4] | [5] | [6] | [7] | [8] | [9] | [10] | [11] | [12] | [13] | [14] | [15] | [16] | [17] | [18] | [19]
active: [19] 0.166 µM

CCOC(=O)CC(=O)C(F)(F)C(F)(F)F
inactive: [1] | [2] | [3] | [4] | [5] | [20] | [6] | [7] | [8] | [9] | [10] | [11] | [12] | [13] | [14] | [15] | [16] | [17] | [18] | [19]

C[C@]12CC[C@H]3C(=CCc4cc(O)ccc43)[C@@H]1CCC2=O
inactive: [1] | [2] | [3] | [4] | [5] | [6] | [7] | [8] | [9] | [10] | [11] | [12] | [13] | [14] | [15] | [16] | [17] | [18] | [19]
